Experimental data reported in PubChem BioAssay AID1645855 (Buhrlage Lab, Dana-Farber Cancer Institute and Novartis …, 2021).
In all, about 47,000 compounds went through this assay and about 3,100 (6.6%) were called active. The full list was thinned out, with actives kept by preference. Values without a mark were called inactive. Cut-off read from the data, not from the text of the source: active = inhibition above about 30%; inactive = the rest.

biological target: Ubiquitin carboxyl-terminal hydrolase 17-like protein 5 (Homo sapiens) (UniProt A8MUK1); experiment: blocks human USP17 ubiquitin-rhodamine cleavage (AID 1645855); settings: purified USP17, Ub-rhodamine cleavage fluorescence, 3 h; at 50 µM; active compounds read high
Sequence (A8MUK1 whole entry, looked up): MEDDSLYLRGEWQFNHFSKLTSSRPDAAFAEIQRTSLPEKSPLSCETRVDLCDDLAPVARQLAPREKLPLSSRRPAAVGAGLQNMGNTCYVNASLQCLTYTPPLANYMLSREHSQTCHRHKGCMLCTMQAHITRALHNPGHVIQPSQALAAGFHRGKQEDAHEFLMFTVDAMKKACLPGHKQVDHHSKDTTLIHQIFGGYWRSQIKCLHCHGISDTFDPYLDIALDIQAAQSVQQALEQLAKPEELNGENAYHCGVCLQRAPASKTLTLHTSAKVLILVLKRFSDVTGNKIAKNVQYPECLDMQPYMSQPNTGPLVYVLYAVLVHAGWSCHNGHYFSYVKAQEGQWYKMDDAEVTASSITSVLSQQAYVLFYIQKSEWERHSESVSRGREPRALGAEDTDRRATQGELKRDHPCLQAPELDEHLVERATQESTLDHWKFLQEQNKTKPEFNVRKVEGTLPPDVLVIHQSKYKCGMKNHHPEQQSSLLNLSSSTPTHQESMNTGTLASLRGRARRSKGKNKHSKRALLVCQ

Point of comparison: `O=C(C1CCc2nc(N3CCOCC3)ncc2C1)N1CCCCCC1` (centres undefined), inhibition -6.44%. Against it:
- Cc1cc2oc(C(=O)Nc3ccc4c(c3)NC(=O)CO4)c(C)c2cc1Cl — higher, 11.8%
- CN(Cc1cccnc1)Cc1ccc(N2CCC(NC(=O)c3ccc4c(c3)OCO4)CC2)nc1 — lower, -12%
- O=c1c2cnc(N3CCCCC3)nc2ccn1Cc1cccnc1 — lower, -8.83%
- CN1CCN(c2ncc3c(=O)n(Cc4ccccn4)ccc3n2)CC1 — higher, 11.4%
- Cc1nnc2n1CC(c1cccc(NC(=O)Cn3ccnc3C(C)C)c1)CC2 (centres undefined) — higher, 3.88%
- O=C(Cn1c(=O)n(Cc2ccc3c(c2)OCO3)c(=O)c2cccnc21)Nc1ccc(F)cc1 — higher, 14.6%
- CC(C)[C@H](NC(=O)N1CCn2c1nc1ccccc12)C(=O)NCCc1ccccc1 — lower, -12.9%
- O=S1(=O)c2ccccc2O[C@H]2CCN(c3ncccn3)CC[C@@H]2N1Cc1cccnc1 — lower, -37.6%
- CCN1CCN(c2nc(F)c3c(c2F)S(=O)(=O)CCN3CC2CCCO2)CC1 (centres undefined) — higher, 16.6%
- Cc1noc(-c2ccc3nnc(CC(=O)Nc4ccc(C)c(F)c4)n3c2)n1 — higher, -2.57%
- COC(=O)c1cccc(Oc2nc(OC)nc(OC)n2)c1 — higher, -1.33%
- Cc1cc(C)n(Cc2c(C(=O)NCc3ccc(F)cc3)noc2C)n1 — higher, -5.62%
- Cc1ccc(CNC(=O)c2ccc(-c3cccnc3)nc2)cc1 — higher, 9.44%
- CCn1cc(S(=O)(=O)CC(=O)Nc2ccccc2C(F)(F)F)c2ccccc21 — higher, -1.62%
- O=C(Nc1ccccc1[N+](=O)[O-])N1CCN(c2ccc3nnc(-c4ccccc4)n3n2)CC1 — higher, 12.5%
- CC1CCN(C(=O)CSc2ccc3nnc(-c4cccc(F)c4)n3n2)CC1 — higher, -2.06%
- COCCn1c(=O)[nH]c2cc(C(=O)N3CCC(Cc4ccccc4)CC3)ccc2c1=O — higher, 2.53%
- COCCn1c(=O)[nH]c2cc(C(=O)NCc3ccc(Cl)cc3)ccc2c1=O — higher, 0.361%
- CN1CCN(S(=O)(=O)c2cccc(C(=O)Nc3cccc(S(N)(=O)=O)c3)c2)CC1 — higher, -6.3%
- COc1cccc(N2CCN(C(=O)C3CCN(c4ncnc5onc(C)c45)CC3)CC2)c1 — lower, -20.4%
- CCOc1ccc2nc(NC(=O)CN3CCC(C(N)=O)CC3)sc2c1 — higher, -0.089%
- CCC(=O)c1ccc(OCC(=O)Nc2ccc3nc(C)sc3c2)cc1 — higher, 5.34%
- CC(=O)N1c2ccc(S(=O)(=O)NCC3CCC(C(=O)Nc4cccnc4)CC3)cc2CC1C (centres undefined) — higher, 0.344%
- CC(Oc1ccc2c3c(c(=O)oc2c1)CCC3)C(=O)NCC(=O)N1CC[C@@]2(O)CCCC[C@H]2C1 (some centres undefined) — higher, 10.3%
- CNC(=O)c1cnc2scc(-c3ccccc3)n2c1=O — higher, 1.82%
- Cc1ccc2c(c1)C(=O)NCC1(CCN(C(=O)c3cscn3)CC1)O2 — higher, 0.0795%
- O=C(Nc1ccc2sc(NC(=O)C3CCCCC3)nc2c1)NC1CCCC1 — higher, 20.6%
- Cc1noc2nc(C3CC3)cc(C(=O)Nc3nc4ccccc4s3)c12 — higher, -4.21%
- Cc1ccc(Cn2cc(C(=O)O)c(S(=O)(=O)N3CCOCC3)n2)cc1 — lower, -22.5%
- CC(C)OCCCn1c(=O)c2ccccc2n2c(CCC(=O)NCCN3CCN(c4cccc(Cl)c4)CC3)nnc12 — higher, 8.41%
- Cc1ccc(NC(=O)C2CCCN(c3ncnc4onc(C)c34)C2)nc1 (centres undefined) — higher, 0.0336%
- O=C(NCC1CC1)c1nc(-c2ccc3[nH]ccc3c2)no1 — lower, -9.5%
- O=C(NC1CC1)C1CCN(c2ncccc2-c2nc(-c3ccccc3)no2)CC1 — higher, 17.4%
- CSCC[C@H](NC(=O)N1CCn2c1nc1ccccc12)C(=O)NCc1ccc2c(c1)OCO2 — higher, 14.2%
- CCn1c(=O)c(CCC(=O)N2CCN(c3ccccc3)CC2)nc2c(C)nn(-c3ccccc3)c21 — higher, 5.12%

For `O=c1c2cnc(N3CCOCC3)nc2ccn1CCc1ccccc1`, the inhibition was 71.6% (active).
`CC1CCN(c2nc(F)c3c(c2F)S(=O)(=O)CCN3Cc2cccnc2)CC1` was tested, and the inhibition was 50.9% (active).
`CNS(=O)(=O)c1ccc(CNC(=O)c2cc(-c3ccc(C)cc3)no2)cc1` was tested, and the inhibition was 65% (active).
For `Cc1cccc(-c2nnc3ccc(N4CCC(C(=O)NC(C)Cc5ccco5)CC4)nn23)c1` (centres undefined), the inhibition was 48.5% (active).
For `COCCn1c(=O)[nH]c2cc(C(=O)NCCNc3ccc([N+](=O)[O-])cc3C#N)ccc2c1=O`, the inhibition was 53.7% (active).
For `CCC(=O)Nc1nc2cc(NC(=O)c3ccc(OC)cc3)ccc2s1`, the inhibition was 30.9% (active).
For `Cc1ccc2sc(NC(=O)NC(=O)c3c(Cl)cccc3Cl)nc2c1`, the inhibition was 36.4% (active).
`O=C(NC1CC1)c1nc(-c2ccc(-n3cccc3)cc2)no1` was tested, and the inhibition was 43.1% (active).
